These results are taken from PMC4336329 (PLoS ONE, 2015).

The whole screen tested about 310,000 compounds, of which about 14,000 (4.5%) showed an effect of 50% or more. Effects have a minus sign here. Only a selection was taken, and strong results are over-represented in it overall.
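Note: peak tail current of the secondary pulse compared with the same well before compound.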

Sequence of human ether-à-go-go-related gene (hERG) potassium channel (Q12809 whole entry, looked up): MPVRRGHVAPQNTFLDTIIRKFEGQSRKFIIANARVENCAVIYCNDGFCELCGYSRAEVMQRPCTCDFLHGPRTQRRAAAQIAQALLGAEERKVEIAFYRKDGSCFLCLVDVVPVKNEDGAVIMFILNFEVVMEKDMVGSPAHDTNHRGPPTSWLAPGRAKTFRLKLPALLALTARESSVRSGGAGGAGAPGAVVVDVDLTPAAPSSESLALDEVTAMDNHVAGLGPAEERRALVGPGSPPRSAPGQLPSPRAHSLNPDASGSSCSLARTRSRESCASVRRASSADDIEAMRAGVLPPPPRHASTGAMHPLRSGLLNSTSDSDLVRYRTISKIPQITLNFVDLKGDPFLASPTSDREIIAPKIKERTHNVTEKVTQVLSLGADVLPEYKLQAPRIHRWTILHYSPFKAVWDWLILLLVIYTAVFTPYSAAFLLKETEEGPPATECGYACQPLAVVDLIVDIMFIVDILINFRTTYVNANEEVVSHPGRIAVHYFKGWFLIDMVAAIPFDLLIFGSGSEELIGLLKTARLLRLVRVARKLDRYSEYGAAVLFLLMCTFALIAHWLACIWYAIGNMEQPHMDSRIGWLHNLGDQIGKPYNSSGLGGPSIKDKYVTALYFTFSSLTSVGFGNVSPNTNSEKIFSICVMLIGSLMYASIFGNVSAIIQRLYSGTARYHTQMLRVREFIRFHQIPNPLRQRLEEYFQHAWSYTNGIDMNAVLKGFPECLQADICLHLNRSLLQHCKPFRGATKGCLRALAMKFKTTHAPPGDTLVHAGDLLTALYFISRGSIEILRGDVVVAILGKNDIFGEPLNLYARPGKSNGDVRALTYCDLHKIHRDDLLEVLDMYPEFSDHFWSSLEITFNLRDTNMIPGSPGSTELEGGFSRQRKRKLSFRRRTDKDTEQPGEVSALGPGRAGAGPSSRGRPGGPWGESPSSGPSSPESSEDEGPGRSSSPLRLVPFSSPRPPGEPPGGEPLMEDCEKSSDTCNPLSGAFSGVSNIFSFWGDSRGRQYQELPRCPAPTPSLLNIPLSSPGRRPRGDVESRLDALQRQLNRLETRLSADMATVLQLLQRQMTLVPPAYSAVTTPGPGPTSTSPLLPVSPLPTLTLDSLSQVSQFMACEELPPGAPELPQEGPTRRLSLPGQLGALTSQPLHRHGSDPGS

The assay has as its target human ether-à-go-go-related gene (hERG) potassium channel (human, UniProt Q12809). Kind of assay: primary screen, population patch clamp on CHO cells stably expressing hERG; higher = less effect of the substance.
Turning to `CCOC(=O)c1cc2c(=O)n3ccccc3nc2n(CCOC)c1=NC(=O)C(C)(C)C`, the “hERG current change (%, negative = inhibition) at 10uM” value is listed as -4.45%. `OC(CN1CCN(Cc2ccccc2)CC1)Cn1c2ccccc2c2ccccc21` (stereo not drawn): the “hERG current change (%, negative = inhibition) at 10uM” value is listed as -67.7%. The figure for `Cc1ccc(S(=O)(=O)N2CCN(CC(=O)Nc3ccc([N+](=O)[O-])cc3)CC2)cc1C` is -76.9%; for `Cn1c(=O)c2c(ncn2CC(=O)N(Cc2ccccc2)c2ccccn2)n(C)c1=O` it is -50.7%; for `Cc1oc(-c2ccccc2F)nc1CN1CCC(C(=O)NC2CCCc3ccccc32)CC1` (stereo not drawn) it is -63.9%. In the case of `Cc1cc(Cl)ccc1OCC(=O)N/N=C/c1ccncc1`, the “hERG current change (%, negative = inhibition) at 10uM” value is on record as -14.9%. The figure for `CCN1CCN(C(=O)c2ccc(OCC(=O)Nc3ccc(F)cc3)c(OC)c2)CC1` is -14.9%; for `CCCOc1ccc(C(O)(CCN2CCCCC2)c2ccccc2OC)cc1.Cl` (stereo not drawn) it is -29.9%; for `O=C(CSc1nnc(CNc2ccc(F)cc2)o1)N1CCCc2ccccc21` it is 2.24%. In the case of `Cl.O=C(c1ccco1)N1CCN(CCOc2ccc(F)cc2)CC1` it was -47.4%; in that of `Cl.OC(CNC1CCCC1)COc1ccc(F)cc1` (stereo not drawn), 5.27%. Consider `CN(C)CCCN(C(=O)c1ccc(S(=O)(=O)N(C)C)cc1)c1nc2ccc(F)cc2s1.Cl`, for which the “hERG current change (%, negative = inhibition) at 10uM” value was -32.9%. Turning to `COc1cc(NC(=O)c2ccc(-c3ccc(Br)cc3)o2)ccc1NC(=O)C(C)C`, the “hERG current change (%, negative = inhibition) at 10uM” value is listed as -26.1%. Take `CC(C)COC(=O)N1CC(O)CC1C(=O)O` (stereo not drawn): the “hERG current change (%, negative = inhibition) at 10uM” value came to 25.3%.

Consider `COC(=O)C(NC(=O)c1ccccc1Cl)(Nc1ncc(S(=O)(=O)c2ccc([N+](=O)[O-])cc2)s1)C(F)(F)F` (stereo not drawn), for which the “hERG current change (%, negative = inhibition) at 10uM” value is -32.8%. Take `O=C(CSc1nnc(-c2ccncc2)n1-c1ccccc1)NC1CC1`: the “hERG current change (%, negative = inhibition) at 10uM” value stood at 4.69%.

As for `C[C@@H](NCCc1ccc(O)cc1)[C@@H](O)c1ccc(O)cc1.Cl`, the “hERG current change (%, negative = inhibition) at 10uM” value is -11.5%. In the case of `CCn1ncc(-c2ccnc3cc(C(=O)O)nn23)c1C` it was 12.6%; in that of `CC(=O)Nc1ccc(C(=O)N/N=C/c2ccncc2)cc1`, 0.536%.

`COc1ccc(-c2nc(SC)n(C(=O)c3ccco3)n2)cc1`: the “hERG current change (%, negative = inhibition) at 10uM” value turned out to be 13.7%. As to `CCOC(=O)N1CCC(N2C(=O)c3ccccc3C2Nc2cccnc2)CC1` (stereo not drawn), the “hERG current change (%, negative = inhibition) at 10uM” value is given as 1.81%. On to `CN(C(=O)c1cccc(S(=O)(=O)N2CCCCC2)c1)C1CCS(=O)(=O)C1` (stereo not drawn), for which the “hERG current change (%, negative = inhibition) at 10uM” value is given as 2.39%. In the case of `COC(=O)c1ccc(OCC(O)CN2CCN(CC(O)COc3ccc(C(=O)OC)cc3)CC2)cc1` (stereo not drawn) it was -72.9%; in that of `C/C(CC(=O)Nc1cc(Cl)ccc1Cl)=N\NC(=O)c1ccco1`, -6.6%; in that of `Clc1ccc2nc(C3CCN(Cc4nnnn4C4CCCCC4)CC3)[nH]c2c1`, -59.2%. The figure for `CC(=O)N1CCN(Cc2nc(C(c3ccccc3)c3ccccc3)no2)CC1` is 10.8%; for `CC(C)Cc1ccc(CN2CCC(n3nccc3NC(=O)C3CCCC3)CC2)cc1` it is -72.4%.
